Bioassay records (PubChem)
NS1 function inh: influenza NS1 inhibition. Potency, µM (doses to about 46.1 µM), for the others: at the highest dose activity, positive = more growth. 0.4% of 270,000 active. AID 2326; calls by dose curve; further: actives are rising curves; nearly all actives have a fitted effect of over 50% in size
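In this qHTS, NS1 from influenza A is expressed in budding yeast, where it slows growth. Cells are switched from glucose to 2% galactose medium (pH 6.0, -URA), treated with compound, and growth recovery is read at OD600.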
Pf growth 96h: inhibits malaria parasite growth, 96 h; Potency, µM (doses to about 28.7 µM), inactives show top-dose activity change, negative = inhibition, hits mostly inhibitors; P. falciparum luciferase reporter growth, 96 h; 6.9% of 320,000 active; further: on the % scale 0 is the no-effect control and ±100 the full control effect
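Infected RBCs, 2% Hct / 0.05% parasitemia final; luciferase-reporter P. falciparum; cpd 96 h, 37 C, 5% CO2; luciferase detection reagent; luminescence.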
VACV mCherry inh: inhibitors of vaccinia virus infection (mCherry reporter signal). Vaccinia virus mCherry reporter infection, fluorescence. Potency, µM (doses to about 36.5 µM), without a hit: top-dose activity change, negative = inhibition, hits mostly inhibitors. 0.63% of 310,000 active; calls by dose curve; tested in A549 cells; further: on the % scale 0 is the no-effect control and ±100 the full control effect; nearly all actives have a fitted effect of over 35% in size
VACV Venus inh: vaccinia inhibition (Venus reporter); Vaccinia virus Venus reporter expression, fluorescence; Potency, µM (series often up to 36.5 µM), without a hit: at the top dose activity change, negative = inhibition, most hits filed as inhibitors; 0.46% of 330,000 active; calls by dose curve; tested in A549 cells; further: on the % scale 0 is the no-effect control and ±100 the full control effect; nearly all actives have a fitted effect of over 30% in size
HCV inhibitor: inhibitors of hepatitis C virus infection. Huh7.5.1 HCVcc-Cre infection, luciferase reporter, 44 h. Potency, µM (titrated, usually from 41.8 µM), without a hit: top-dose activity change, negative = inhibition, most hits filed as inhibitors. 3.4% of 340,000 active. AID 651820; further: on the % scale 0 is the no-effect control and ±100 the full control effect
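HCVcc-Cre virus at an moi near 0.5 was added right after compound to cells cultured 4 h from seeding (1,000 cells/well). Luciferase activity was determined 44 h later, 15 min after substrate addition at RT.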
Pf growth 48h: P. falciparum growth inhibition at 48 hours (one generation); P. falciparum luciferase growth in erythrocytes, 48 h; Potency, µM (titrated, usually from 28.7 µM), for inactives: top-dose activity change, negative = inhibition, usual class: inhibitors; 5.9% of 310,000 active; AID 504832; further: on the % scale 0 is the no-effect control and ±100 the full control effect
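Firefly luciferase activity from engineered P. falciparum reports growth; inhibitors lower the luminescent signal. Cultures contained 2% hematocrit erythrocytes at 0.1% final parasitemia.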
* hit, by the source's call; i = inactive; ? = inconclusive; / = not tested or not shown; [ ] = remark or other dose. An excerpt weighted towards active compounds, which were near 11% of everything screened. Unless noted, the call rests on the fitted dose curve; in most records, active means well fitted inhibition curve with a large enough effect; inconclusive means small, poorly fitted or top-dose-only effect, or another doubt; inactive means no such curve, though single readings can be large or run the other way. Potency means the concentration at half of the fitted maximal effect.

SMILES	NS1 function inh	Pf growth 96h	VACV mCherry inh	VACV Venus inh	HCV inhibitor	Pf growth 48h
COC(=O)c1ccc(NC(=O)CN2CCOCC2)cc1	-3.6%	27.7%	/	/	3.6%	25.7%
Cc1cc2c(NC3CCCCC3)ncnc2s1	-55.4%	-18.6%	-6.9%	-21.9%	10µM*	-15.5%
COc1ccc(-n2c(C)cc(C(=O)CN3CCCCC3)c2C)cc1	/	?	/	/	-11.1%	?
Cc1ccc(S(=O)(=O)N2CCN(C(=O)/C=C/c3ccco3)CC2)cc1	19.9%	1.85µM*	i	-7.2%	8.8%	6.57µM*
CCn1c(Cc2ccccc2)nnc1SCC(=O)Nc1ccccc1F	-6.5%	48.9%	/	/	7.5%	-7.1%
CCC[N+](CC#CCO)(CC#Cc1ccccc1)CCC	3.3%	?	-5.4%	-3.7%	10.0%	?
O=C(NCc1ccco1)C1CCN(C(=O)c2cc3sccc3n2Cc2ccc(F)cc2)CC1	?	6.2%	-9.7%	-29.7%	?	1.85µM*
COc1cc(-c2nnc(COC(=O)CSc3cc(C)c4ccccc4n3)o2)cc(OC)c1OC	-38.3%	2.2%	/	/	?	?
O=C(NC(=S)Nc1ccc(N2CCCCC2)cc1)c1ccc2c(c1)OCCO2	13.6%	73.4%	-23.6%	-11.6%	13.1%	131.2%
NC(N)=NN=Cc1ccnc2ccccc12	/	/	i	-4.5%	/	/
O=C(CN1C(=O)NC(Cc2c[nH]c3ccccc23)C1=O)NC1CC1 (configuration not stated)	2.1%	13.7%	-5.3%	6.4%	5.1%	13.1%
COc1ccc(COc2cc(-c3cccc(OC)c3)nc3ccc(NC(=O)c4ccc(C)cc4)cc23)cc1	18.7%	3.29µM*	i	-12.9%	?	?
COc1ccc(C(c2nnnn2Cc2ccc(F)cc2)N2CCN(c3ccccc3)CC2)cc1 (configuration not stated)	-1.0%	?	/	-1.4%	-11.4%	11.7µM*
COc1cccc(/C=C/c2nc(C#N)c(N3CCCCC3)o2)c1	/	/	1.7%	0.7%	/	/
O=C(Nc1cccc(C(=O)N2CCOCC2)c1)c1ccccc1	-4.0%	5.22µM*	/	/	10.3%	54.7%
C#CCOCCOCCOCCNc1nc(N2CCOCC2)nc(N2CCN(C(=O)CCCCCCCCCCNC(=O)[C@@H]([C@H](C)CC)n3cc(CCCCCN)nn3)CC2)n1	/	0.828µM*	-28.2%	?	?	1.17µM*
CCCOc1ccc(N2C(=O)CC(N(CCOC34CC5CC(CC(C5)C3)C4)C(C)=O)C2=O)cc1 (configuration not stated)	/	5.22µM*	-13.3%	-10.5%	-5.0%	44.4%
CCC(C)(C)n1nnnc1C(c1ccc(OC)cc1)N1CCN(C(=O)c2ccco2)CC1 (configuration not stated)	-12.0%	24.6%	-15.8%	-5.5%	10.5%	-26.4%
CCOC(=O)Nc1ccc2c(CN3CCN(S(=O)(=O)c4ccc(C(C)C)cc4)CC3)cc(=O)oc2c1	/	10.4µM*	/	/	?	?
CSc1ccccc1OCc1cc(C(=O)NCCn2nc(C)cc2C)no1	-22.8%	8.0%	-4.6%	-16.4%	/	?
C/C=C/c1ccc(OCC(=O)Nc2cc(S(=O)(=O)N3CCOCC3)ccc2N2CCCC2)c(OC)c1	/	?	-19.5%	-27.9%	10µM*	13.1µM*
CC1CCCCC1NC(=O)CCS(=O)(=O)c1ccc2c(c1)NC(=O)CS2 (configuration not stated)	-0.8%	40.4%	i[7.34 µM]	-12.9%[7.34 µM]	13.5%	-12.4%
COc1ccc(CNC(=O)CCS(=O)(=O)c2ccc3c(c2)NC(=O)CS3)cc1	11.4%	14.7µM*	/	/	12.8%	18.4%
CCS(=O)(=O)c1ccc2oc(SCC(=O)NC3CCCC(C)C3C)nc2c1 (configuration not stated)	?	?	?	?	-10.4%	/
CN(Cc1nc(CCc2ccccc2)no1)Cc1cccs1	-4.0%	?	-1.5%	-11.1%	-5.2%	-4.1%
SMILES	NS1 function inh	Pf growth 96h	VACV mCherry inh	VACV Venus inh	HCV inhibitor	Pf growth 48h
COc1ccc(-c2cc(C(=O)Nc3ccc(C(N)=O)cc3)c3ccccc3n2)cc1OC	/	3.7µM*	-0.2%	11.1%	?	?
Nc1nc(N)c2nc(-c3ccccc3)c(N)nc2n1	?	3.79µM*	?	?	13.3%[8.37 µM]	1.69µM*
O=C(COc1ccccc1)Nc1cc(C(F)(F)F)ccc1N1CCCC1	-12.5%	-6.2%	/	?	?	?
O=C(CCl)NCCCCCCCCCNC(=O)CCl	-45.3%	1.47µM*	14.1µM*	5.62µM*	?	1.85µM*
Cc1ccc(-c2nc(CSCC(=O)NCC3CCCO3)c(C)o2)cc1 (configuration not stated)	3.6%	?	?	-26.1%	-24.0%	19.1%
COC(=O)C1=C(c2ccc(Cl)c(C(F)(F)F)c2)C[C@@H]2CC[C@H]1N2C(=O)N1CCOCC1	/	?	-11.4%	?	?	?
CO[C@H]1/C=C/O[C@@]2(C)Oc3c(C)c(O)c4c(O)c(c5c(c4c3C2=O)NC2(CCN(CC(C)C)CC2)N=5)=NC(=O)/C(C)=C\C=C\[C@H](C)[C@H](O)[C@@H](C)[C@@H](O)[C@@H](C)[C@H](OC(C)=O)[C@@H]1C	/	5.36µM*	-14.9%	-27.9%	/	8.49µM*
Cc1cccc(C(=O)OC(C)CN2CCOCC2)c1 (configuration not stated)	/	9.28µM*	1.3%	2.8%	21.3%	5.6%
COc1cc(C(=O)NC(=S)N(C)Cc2ccccc2)cc(OC)c1OC	7.7%	?	?	?	0.9%	-15.3%
CCOC(=O)c1c(C)n(Cc2ccc(F)cc2)c2ccc(O)cc12	2.3%	-22.5%	/	/	?	?
COc1ccccc1N1CCN(C(=O)c2ccccc2N(C)S(=O)(=O)c2ccc(C)cc2)CC1	-15.7%	?	i	-9.6%	?	10.4µM*
CC(C)C[C@@H](C(=O)NCc1ccco1)N1C(=O)N2CCc3c([nH]c4ccccc34)[C@@]2(C)C1=O	-8.7%	?	-18.7%	-9.9%	?	?
COc1ccc(CCNc2ccc(C(CC(N)=O)NC(=O)Cc3cccc4ccccc34)cc2[N+](=O)[O-])cc1 (configuration not stated)	1.7%	?	?	12.6µM*	21.0%	?
CCCC1(C(=O)OCC)NC(c2ccc(N(C)C)cc2)C2C(=O)N(c3ccc(OCC)cc3)C(=O)C21 (configuration not stated)	-32.6%	?	/	/	11.7%	11.7µM*
CCOC(=O)c1cc2c(=O)n3cccc(C)c3nc2n(CC(C)C)c1=NC(=O)c1ccco1	1.8%	3.7µM*	?	-8.1%	?	?
COc1ccccc1CNC(=O)c1c(-c2ccccc2Cl)noc1C	6.0%	57.2%	/	/	-24.5%	10.4µM*
